Only some compounds are listed: those with a hit (about 4.2% of all), similar ones and a draw of the others.
CD11b adhes inh – inhibitors of human CD11b/CD18 binding to fibrinogen. AID 1497. P05107+P11215. 93,000 compounds, 0.54% hits. K562 CD11b/CD18 adhesion to fibrinogen, ATPlite luminescence; Mn2+ added to activate the integrin. inhibition, % at 10 µM;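 active = primary inhibition of 50% or more at 10 µM, then 40% or more on retest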
Pyk2 oligo antag – blocks oligomerization of human Pyk2 in cells | Q293 cells, Pyk2 FERM NanoBiT luminescence; active compounds read low | z-score (the deposit names both 25 µM and 10 µM) | 99,000 compounds, 0.83% hits | AID 1347419;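 active = Z-score of -3 or lower, scaled per plate to the spread of control and sample wells; inactive = z-score above -3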;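 also: negative z-score means lost luminescence so less FERM oligomerization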
Cav32 inh – human Cav3.2 channel inhibition, primary screen. Cav3.2-expressing cells, Fluo-4 calcium fluorescence FDSS; active compounds read low. AID 449739. B-score at 10 µM. 100,000 compounds, 4% hits. O95180;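 active = single-dose well whose peak fluorescence ratio is a statistical outlier from its plate by either plate-standardised score or position-corrected B-score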
Mac1 fbg enh – CD11b/CD18-fibrinogen binding enhancement; P05107+P11215; K562 CD11b/CD18 adhesion to fibrinogen, ATPlite luminescence; activation, % at 10 µM; 93,000 compounds, 0.07% hits; AID 1499;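 active = 10 µM primary screen giving 50% or more activity, confirmed by 40% or more on retest at that dose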
E coli RNAP – Escherichia coli RNA polymerase inhibition; 62,000 compounds, 0.2% hits; inhibition, %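 (tested at 10 µM)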; E. coli RNA polymerase, fluorescence transcription assay; P0A8V2; in the data active = inhibition above about 20%
Target sequence (P0A8V2 whole entry, looked up): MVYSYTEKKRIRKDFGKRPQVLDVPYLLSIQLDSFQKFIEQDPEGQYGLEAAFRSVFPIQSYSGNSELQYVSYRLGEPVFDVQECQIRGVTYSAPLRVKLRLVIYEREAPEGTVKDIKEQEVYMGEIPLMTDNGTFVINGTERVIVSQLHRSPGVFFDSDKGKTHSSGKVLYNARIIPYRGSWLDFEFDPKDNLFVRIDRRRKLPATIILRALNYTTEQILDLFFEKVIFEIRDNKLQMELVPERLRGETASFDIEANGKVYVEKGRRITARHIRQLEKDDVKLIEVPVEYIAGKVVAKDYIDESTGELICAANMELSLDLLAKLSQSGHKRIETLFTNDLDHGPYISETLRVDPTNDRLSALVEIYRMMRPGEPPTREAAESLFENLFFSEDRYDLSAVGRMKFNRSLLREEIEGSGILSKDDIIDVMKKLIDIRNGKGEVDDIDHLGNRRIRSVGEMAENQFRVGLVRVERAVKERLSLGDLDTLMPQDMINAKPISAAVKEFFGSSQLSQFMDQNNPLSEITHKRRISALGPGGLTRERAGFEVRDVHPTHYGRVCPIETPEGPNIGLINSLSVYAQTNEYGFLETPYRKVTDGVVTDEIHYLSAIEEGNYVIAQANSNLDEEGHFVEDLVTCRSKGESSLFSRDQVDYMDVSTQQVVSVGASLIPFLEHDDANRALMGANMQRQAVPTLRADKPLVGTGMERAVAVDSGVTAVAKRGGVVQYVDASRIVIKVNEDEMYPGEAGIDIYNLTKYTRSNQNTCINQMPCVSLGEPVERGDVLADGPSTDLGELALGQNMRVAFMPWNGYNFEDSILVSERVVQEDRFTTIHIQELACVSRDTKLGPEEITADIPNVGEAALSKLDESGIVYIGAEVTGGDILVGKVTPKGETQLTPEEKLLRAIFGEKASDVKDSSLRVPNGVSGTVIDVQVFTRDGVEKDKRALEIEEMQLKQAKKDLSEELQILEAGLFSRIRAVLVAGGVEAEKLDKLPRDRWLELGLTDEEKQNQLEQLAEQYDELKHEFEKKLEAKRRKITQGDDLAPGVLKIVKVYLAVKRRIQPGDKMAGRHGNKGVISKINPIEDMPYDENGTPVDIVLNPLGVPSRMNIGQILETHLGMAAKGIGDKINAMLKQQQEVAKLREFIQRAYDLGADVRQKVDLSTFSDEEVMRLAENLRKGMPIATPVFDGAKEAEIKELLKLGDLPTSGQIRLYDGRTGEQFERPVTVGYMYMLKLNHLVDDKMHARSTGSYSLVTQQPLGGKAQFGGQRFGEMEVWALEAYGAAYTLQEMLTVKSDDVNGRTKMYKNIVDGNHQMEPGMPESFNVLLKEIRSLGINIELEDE
Large screens that a line does not name were inactive.

CCCS(=O)(=O)N1CCCC(c2nc(-c3cccc(OC)c3)no2)C1 (configuration not stated)	Cav32 inh -4.01
Oc1ccc(N=Nc2n[nH]c(-c3ccc(Cl)cc3)n2)cc1	none (no result: E coli RNAP)
Cc1nnc(NC(=O)c2ccc3c(c2)C(=O)N(CCC(C)C)C3=O)s1	none (no result: E coli RNAP)
COc1ccc(-c2nc(CS(=O)CC(=O)NCc3ccc4c(c3)OCO4)c(C)o2)cc1 (configuration not stated)	none (no result: Pyk2 oligo antag)
COC(=O)c1c(NC(=O)COC(=O)Cn2cnc3ccccc32)sc2c1CCCC2	none (no result: Cav32 inh, E coli RNAP)
COc1ccc(C(=O)/C=C/Nc2ccc([N+](=O)[O-])cc2C)cc1OC	Mac1 fbg enh 53.3 (no result: E coli RNAP)
CC(C)CC(=O)NC(NC(=S)Nc1sc2c(c1C#N)CCCC2)C(Cl)(Cl)Cl (configuration not stated)	Cav32 inh -5.3 (no result: CD11b adhes inh, Mac1 fbg enh, E coli RNAP)
Cn1c(=O)oc2cc(S(=O)(=O)N3CCCC(C(=O)NC4CCCc5ccccc54)C3)ccc21 (configuration not stated)	none (no result: Pyk2 oligo antag, E coli RNAP)
COCCNC(=O)C1=C(N)C(C(=O)Nc2ccc(C)c(S(=O)(=O)N3CCCCC3)c2)SC1=Nc1ccc(C)cc1C (configuration not stated)	none (no result: E coli RNAP)
CC(C)C(C(=O)Nc1sc2c(c1C#N)CCCCC2)N1C(=O)c2ccccc2C1=O (configuration not stated)	Cav32 inh -8.7 (no result: E coli RNAP)
Cc1ccc2c(c1)CCCN2C(=O)c1cc2ccccc2oc1=O	none (no result: E coli RNAP)
Cc1ccccc1NC(=O)CN1C(=O)COc2ccc(Cl)cc21	none (no result: Pyk2 oligo antag)
COC(=O)c1ccccc1NC(=O)CN1CCC(n2nnc3cc(C(F)(F)F)ccc32)CC1	none (no result: Cav32 inh, E coli RNAP)
COc1ccc(-c2nc3c(c(=O)n(C)c(=O)n3C)n2CC2CC(c3ccccc3)=NO2)cc1OC (configuration not stated)	Cav32 inh 3.4 (no result: CD11b adhes inh, Mac1 fbg enh)
Cc1ccc(/C=C/C(=O)c2cc(Br)ccc2OC(=O)c2ccco2)cc1	none (no result: E coli RNAP)
O=C(NC1CCCCC1)C(c1ccc2ncccc2c1)N(Cc1ccc2c(c1)OCO2)C(=O)c1cccs1 (configuration not stated)	Pyk2 oligo antag -3.62 (no result: CD11b adhes inh, Mac1 fbg enh, E coli RNAP)
C=CCn1c(=O)c2c3c(sc2n2c(Nc4ccccc4)nnc12)CCCC3	Pyk2 oligo antag -3.72 (no result: E coli RNAP)
COc1ccc(C(c2nnnn2C2CCCC2)N2CCC(C)CC2)cc1 (configuration not stated)	Cav32 inh -4.44
O=C(CN(C1CCCCC1)C1CCCCC1)N1CCc2ccccc2C1	Cav32 inh -5.8 (no result: E coli RNAP)
CCCC(=O)Nc1nnc(SCC(=O)NCc2ccco2)s1	none (no result: Pyk2 oligo antag, Cav32 inh, E coli RNAP)
COCCCNS(=O)(=O)c1ccc2c3c(cccc13)C(=O)S2	none (no result: CD11b adhes inh, Mac1 fbg enh)
C=CCn1c(=O)c2c3c(sc2n2c(Nc4ccc(OC)cc4)nnc12)CCCC3	none
c1ccc(CC2CCN(C(c3cccs3)c3nnnn3C3CCCC3)CC2)cc1 (configuration not stated)	Cav32 inh -3.44
Cn1c(=O)oc2cc(S(=O)(=O)N3CCCC(C(=O)N4CC=C(c5ccccc5)CC4)C3)ccc21 (configuration not stated)	CD11b adhes inh 61 (no result: Pyk2 oligo antag, Cav32 inh)
O=C(CCc1ccccc1)N1CCN(c2ccc(Cl)cc2)CC1	Cav32 inh -5 (no result: E coli RNAP)
Cc1ccc(Cn2nc(C)c(NC(=O)c3cc(-c4ccc5c(c4)OCO5)on3)c2C)cc1	Cav32 inh -5.3 (no result: Pyk2 oligo antag)
CC1(C)CCC23CC[C@]4(C)C(OC2=O)(C3C1)[C@H]1O[C@H]1C1[C@@]2(C)CC[C@@H](O)C(C)(C)C2CC[C@]14C (some centres not stated)	none (no result: CD11b adhes inh, Pyk2 oligo antag, Mac1 fbg enh, E coli RNAP)
COc1ccccc1-c1nnc(SCC(=O)Nc2ccc(Cl)cc2Cl)o1	none
CC(C)c1ccc(O)c(N)c1	none (no result: CD11b adhes inh)
Cc1ccc(S(=O)(=O)c2c(N)n(NC(=O)c3ccco3)c3nc4ccccc4nc23)cc1	Cav32 inh -5.46
COc1ccc(NC(=O)c2cc(S(=O)(=O)N3CCS(=O)(=O)CC3)ccc2Cl)cc1	none (no result: CD11b adhes inh, Mac1 fbg enh, E coli RNAP)
O=C(Nc1ccc2c(c1)OCCO2)c1coc2ccccc2c1=O	CD11b adhes inh 51.7 (no result: Pyk2 oligo antag, Cav32 inh, E coli RNAP)
Cc1ccc(C(c2nnnn2CCc2ccccc2)N2CCSCC2)cc1 (configuration not stated)	none (no result: CD11b adhes inh, Cav32 inh)
O=C(Nc1ccccc1)c1ccc(Br)o1	none (no result: CD11b adhes inh, Pyk2 oligo antag, Mac1 fbg enh, E coli RNAP)
COc1ccc(N2C(=O)C3ON(C4SC(=S)N(C)C4(C)C)C(c4ccc(Cl)cc4)C3C2=O)cc1 (configuration not stated)	none (no result: Pyk2 oligo antag, Cav32 inh, E coli RNAP)
COc1ccc(Cl)cc1N(C)C(=O)CCc1nc(-c2ccc(C)cc2)no1	Cav32 inh -5.7
C/C(=C\C(=O)c1ccncc1)Nc1ccccc1O	Cav32 inh -5.7 (no result: CD11b adhes inh, Mac1 fbg enh)
Cc1cc(=O)oc2cc(Oc3ccc([N+](=O)[O-])cc3[N+](=O)[O-])ccc12	none (no result: Cav32 inh, E coli RNAP)
O=C(Cn1c(=O)oc2cc(S(=O)(=O)N3CCOCC3)ccc21)N1CCc2ccccc2C1	none (no result: Pyk2 oligo antag)
CCCCNC(=O)C(=O)NC(C)CCc1ccccc1 (configuration not stated)	none (no result: Cav32 inh, E coli RNAP)
CC(C)C1O/C(=N/C(=O)Nc2ccc(Cl)c(Cl)c2)NC1=O (configuration not stated)	Cav32 inh -5
CC(=O)Nc1ccc(/C(C)=N/NC(=O)c2ccccc2Cl)cc1	none (no result: CD11b adhes inh, Cav32 inh, Mac1 fbg enh, E coli RNAP)
Cc1ccc2cc(C(c3nnnn3C3CCCC3)N3CCN(c4ccc(F)cc4)CC3)c(=O)[nH]c2c1 (configuration not stated)	Cav32 inh -5.35 (no result: CD11b adhes inh, Mac1 fbg enh)
Cc1nn(Cc2ccccc2Cl)c2sc(C(=O)NCc3ccc4c(c3)OCO4)cc12	Cav32 inh -3.53 (no result: E coli RNAP)
O=C(CN(c1ccc(Cl)c(Cl)c1)S(=O)(=O)c1ccccc1)N1CCc2ccccc2C1	Cav32 inh -5.4 (no result: CD11b adhes inh, Mac1 fbg enh, E coli RNAP)
COc1nc(N)c(S(=O)(=O)c2ccccc2C)cc1C#N	Cav32 inh -3.9 (no result: E coli RNAP)
CC(NS(=O)(=O)c1ccc(F)cc1)C(c1cccs1)N1CCN(C)CC1 (configuration not stated)	E coli RNAP 21 (no result: CD11b adhes inh, Mac1 fbg enh)
CCOc1ccc(OCC)c(NC(=O)CN(c2ccc(C)cc2)S(=O)(=O)c2c(C)noc2C)c1	none
COc1ccc(CCNc2nc(N3CCCCC3)nc(N3CCCCC3)n2)cc1OC	Cav32 inh -6.69
COc1ccc(-n2c(COc3cccc(C)c3)nnc2SCC(=O)NCc2ccco2)cc1	E coli RNAP 22 (no result: CD11b adhes inh)
N#C/C(=N\Nc1ccccc1Cl)C(=O)c1ccccc1	CD11b adhes inh 104 (no result: Cav32 inh, E coli RNAP)
CCC(=O)N(CCC(c1ccccc1)c1ccco1)Cc1cccs1 (configuration not stated)	Cav32 inh -9.38 (no result: CD11b adhes inh, Mac1 fbg enh, E coli RNAP)
Cc1cccc(C(=O)N[C@H](C(=O)OCC(=O)NC(=O)c2cccn2C)C(C)C)c1	none (no result: Pyk2 oligo antag, Cav32 inh, E coli RNAP)
C=C1CCN([C@@H](Cc2ccccc2)C(=O)NC2CCN(Cc3ccccc3)CC2)S(=O)(=O)c2ccccc21	none (no result: CD11b adhes inh, Pyk2 oligo antag, Mac1 fbg enh, E coli RNAP)
Cc1ccc(-c2nc(CS(=O)(=O)CC(=O)N3CCc4ccccc4C3)c(C)o2)cc1	Cav32 inh -8.98 (no result: Pyk2 oligo antag)
CCC1=C(OC(=O)N(CC)CC)N2C(=O)OC(=NCC3CC3)[C@]2(Cc2ccccc2)[C@H]2C1=CC[C@H]1C(=O)N(c3ccccc3)C(=O)[C@H]12	none (no result: CD11b adhes inh, Pyk2 oligo antag, Mac1 fbg enh, E coli RNAP)
CS(=O)(=O)N(CCc1ccccc1)CC(=O)N1CCc2ccccc2C1	none
COc1ccc(-c2noc(CCC(=O)N3CCN(c4cc(C)ccc4C)CC3)n2)cc1	Cav32 inh -6.9

High-throughput results: PubChem, several laboratories
